# Experimental data reported in PubChem BioAssay (EPA / NIEHS).
# Activity calls are given as the source filed them. How the source made its calls: active means hit-call score of the fitted dose curve at least 0.9, where 1 is the maximum; inactive means score below 0.9.
# What was measured:
# [1] = read-out: Plasminogen activator inhibitor-1 (PAI1), SERPINE1 (gene 5054); test: BSK_hDFCGF_PAI1: BioMAP Diversity Plus: hDFCGF Assay for Plasminogen activator inhibitor-1 (PAI1) Biomarker Activity (AID 2283066); details: primary human foreskin fibroblasts; actives raise or lower the signal
# In short: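 Human foreskin fibroblasts in the hDFCGF system were dosed with compound for 24 h; PAI-1 was quantified by ELISA. Bidirectional curve fitting used DMSO as negative control and baseline.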
# [2] = read-out: Intercellular Adhesion Molecule 1 (ICAM1), ICAM1 (gene 3383); test: BSK_KF3CT_ICAM1: BioMAP Diversity Plus: KF3CT Assay for Intercellular Adhesion Molecule 1 (ICAM1) Biomarker Activity (AID 2283067); details: primary human keratinocytes with fibroblasts; actives raise or lower the signal
# In short: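 Human keratinocyte–foreskin fibroblast co-culture was treated for 24 h. Cell-surface ICAM-1 was quantified by ELISA, fitted bidirectionally relative to DMSO. Cytotoxicity was checked in parallel cultures by SRB total-protein staining.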
# [3] = read-out: Interferon-gamma inducible Protein 10 (IP10), CXCL10 (gene 3627); test: BSK_KF3CT_IP10: BioMAP Diversity Plus: KF3CT Assay for Interferon-gamma inducible Protein 10 (IP10) Biomarker Activity (AID 2283068); details: primary human keratinocytes with fibroblasts; actives raise or lower the signal
# In short: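 In a primary skin co-culture of keratinocytes and fibroblasts, IP-10 is quantified by ELISA at 24 h after dosing. SRB staining of parallel wells monitors overt toxicity. Curves are fitted both directions against DMSO.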
# [4] = BSK_KF3CT_SRB: Viability Assessment in the BioMAP Diversity Plus: KF3CT Assay (AID 2283069); details: primary human keratinocytes with fibroblasts;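 further: total protein by sulforhodamine B staining as a cytotoxicity measure; read 24 h after compound addition; fitted for both signal gain and loss against DMSO baseline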
# In short: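 Human keratinocyte and foreskin fibroblast co-culture exposed to chemical for 24 h. Total protein measured in parallel cultures by 0.1% sulforhodamine B staining after 10% TCA fixation, read at 560 nm; bidirectional fit relative to DMSO.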
# [5] = read-out: Interleukin-1 alpha (IL1a), IL1A (gene 3552); test: BSK_KF3CT_IL1a: BioMAP Diversity Plus: KF3CT Assay for Interleukin-1 alpha (IL1a) Biomarker Activity (AID 2283070); details: primary human keratinocytes with fibroblasts; actives raise or lower the signal
# In short: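 Primary human keratinocyte plus foreskin fibroblast co-culture, dosed and measured at 24 h in 96-well plates. IL-1a level quantified by ELISA; bidirectional fit relative to DMSO.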
# [6] = read-out: TIMP metallopeptidase inhibitor 2 (TIMP2), TIMP2 (gene 7077); test: BSK_KF3CT_TIMP2: BioMAP Diversity Plus: KF3CT Assay for TIMP metallopeptidase inhibitor 2 (TIMP2) Biomarker Activity (AID 2283071); details: primary human keratinocytes with fibroblasts; actives raise or lower the signal
# In short: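 Human primary keratinocyte/foreskin fibroblast co-culture dosed with chemical and sampled at 24 h. TIMP-2 levels quantified by ELISA; bidirectional fitting against DMSO negative control as baseline.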
# [7] = read-out: Transforming growth factor beta 1 (TGFb1), TGFB1 (gene 7040); test: BSK_KF3CT_TGFb1: BioMAP Diversity Plus: KF3CT Assay for Transforming growth factor beta 1 (TGFb1) Biomarker Activity (AID 2283072); details: primary human keratinocytes with fibroblasts; actives raise or lower the signal
# In short: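 Human keratinocyte plus foreskin fibroblast primary co-culture, dosed with chemical for 24 h. TGF-b1 quantified by ELISA. Activity fitted bidirectionally against DMSO negative control as baseline.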
# [8] = read-out: Matrix Metallopeptidase 9 (MMP9), MMP9 (gene 4318); test: BSK_KF3CT_MMP9: BioMAP Diversity Plus: KF3CT Assay for Matrix Metallopeptidase 9 (MMP9) Biomarker Activity (AID 2283074); details: primary human keratinocytes with fibroblasts; actives raise or lower the signal;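 on AC50: MMP9 protein level quantified by ELISA in the co-culture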
# In short: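 Human keratinocyte and foreskin fibroblast co-culture exposed to chemicals for 24 h; MMP9 biomarker measured by ELISA, bidirectional fitting relative to DMSO; cytotoxicity tracked by SRB total protein staining in parallel cultures.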
# [9] = read-out: C-C motif chemokine 2 (Homo sapiens) (UniProt P13500); test: BSK_KF3CT_MCP1: BioMAP Diversity Plus: KF3CT Assay for Monocyte Chemoattractant Protein 1 (MCP1/CCL2) Biomarker Activity (AID 2283073); details: primary human keratinocytes with fibroblasts; actives raise or lower the signal
# In short: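 Human keratinocyte–foreskin fibroblast co-culture; MCP-1 measured by ELISA 24 h after dosing. Bidirectional fit vs DMSO; cytotoxicity tracked by SRB total protein in parallel cultures.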
structure (smiles),measurement,setting,value
COC(=O)CC(=O)OC,outcome,[1],inactive
same,outcome,[2],inactive
same,outcome,[3],inactive
same,outcome,[4],inactive
same,outcome,[5],inactive
same,outcome,[6],inactive
same,outcome,[7],inactive
same,outcome,[8],inactive
CCCCCCCCCCCCc1ccccc1,outcome,[1],inactive
same,outcome,[2],inactive
same,outcome,[3],inactive
same,outcome,[4],inactive
same,outcome,[5],inactive
same,outcome,[7],inactive
same,outcome,[9],inactive
same,outcome,[8],inactive
CC[C@H]1OC(=O)[C@H](C)[C@@H](O[C@H]2C[C@@](C)(OC)[C@@H](O)[C@H](C)O2)[C@H](C)[C@@H](O[C@@H]2O[C@H](C)C[C@H](N(C)C)[C@H]2O)[C@](C)(O)C[C@@H](C)C(=O)[C@H](C)[C@@H](O)[C@]1(C)O,outcome,[1],inactive
same,outcome,[2],inactive
same,outcome,[3],inactive
same,outcome,[4],inactive
same,outcome,[5],inactive
same,outcome,[6],inactive
same,outcome,[7],inactive
same,outcome,[9],inactive
same,outcome,[8],inactive
CCOC(=O)c1ccc(C2CCC(NC[C@H](O)COc3ccc(O)c(NS(C)(=O)=O)c3)CC2)cc1 (some centres undefined),AC50,[1],8.8 µM (active)
same,outcome,[2],inactive
same,outcome,[3],inactive
same,outcome,[4],inactive
same,outcome,[5],inactive
same,AC50,[7],18.7 µM (active)
same,outcome,[9],inactive
same,AC50,[8],27.2 µM (active)
COc1ccc(-n2nc(C(F)F)cc2-c2ccc(S(C)=O)cc2)cc1 (centres undefined),outcome,[1],inactive
same,outcome,[2],inactive
same,outcome,[3],inactive
same,outcome,[4],inactive
same,outcome,[5],inactive
same,outcome,[7],inactive
same,outcome,[9],inactive
same,outcome,[8],inactive
COc1ccc(/C=C/S(=O)(=O)NC(=O)c2ccc(C)cc2Cl)cc1,outcome,[1],inactive
same,outcome,[2],inactive
same,AC50,[3],32.6 µM (active)
same,outcome,[4],inactive
same,AC50,[5],8.09 µM (active)
same,outcome,[6],inactive
same,outcome,[7],inactive
same,outcome,[9],inactive
CC(O)CN(CCN(CC(C)O)CC(C)O)CC(C)O (centres undefined),outcome,[1],inactive
same,outcome,[2],inactive
same,outcome,[3],inactive
same,outcome,[4],inactive
same,outcome,[5],inactive
same,outcome,[7],inactive
same,outcome,[8],inactive
CC(C)CCCCCCOC(=O)c1ccc(C(=O)OCCCCCCC(C)C)c(C(=O)OCCCCCCC(C)C)c1,outcome,[1],inactive
same,outcome,[2],inactive
same,outcome,[3],inactive
same,outcome,[4],inactive
same,outcome,[5],inactive
same,outcome,[7],inactive
same,outcome,[9],inactive
same,outcome,[8],inactive
COCCOCCOCCOC,outcome,[1],inactive
same,outcome,[2],inactive
same,outcome,[3],inactive
same,outcome,[4],inactive
same,outcome,[5],inactive
same,outcome,[7],inactive
CNS(=O)(=O)c1cc(C(=O)N2CCC(CCN3C4CCC3CC(n3c(C)nc5ccccc53)C4)(c3cccc(F)c3)CC2)c(Cl)cc1F (centres undefined),AC50,[1],20 µM (active)
same,outcome,[2],inactive
same,outcome,[3],inactive
same,outcome,[4],inactive
same,outcome,[5],inactive
same,outcome,[6],inactive
same,AC50,[7],32.4 µM (active)
same,AC50,[8],20 µM (active)
CCN(C(=O)c1cc(C)cc(OC[C@H](C)Nc2ccncc2)c1)C(C)C,outcome,[1],inactive
same,outcome,[2],inactive
same,outcome,[3],inactive
same,outcome,[4],inactive
same,outcome,[5],inactive
same,outcome,[6],inactive
same,outcome,[7],inactive
same,outcome,[8],inactive
O=C1CCCCCN1,outcome,[1],inactive
same,outcome,[2],inactive
same,outcome,[3],inactive
same,outcome,[4],inactive
same,outcome,[5],inactive
same,outcome,[7],inactive
CC(=O)c1ccc2c(c1)[C@H](NC(=O)c1ccc(F)cc1)[C@@H](O)C(C)(C)O2,outcome,[1],inactive
same,outcome,[2],inactive
same,outcome,[3],inactive
same,outcome,[4],inactive
same,outcome,[5],inactive
same,outcome,[6],inactive
same,outcome,[7],inactive
same,outcome,[9],inactive
same,outcome,[8],inactive
CC/C(=C\C(=N/O)C(N)=O)C(C)[N+](=O)[O-] (centres undefined),outcome,[1],inactive
same,outcome,[2],inactive
same,outcome,[3],inactive
same,outcome,[4],inactive
same,outcome,[5],inactive
same,outcome,[7],inactive
same,outcome,[8],inactive
C1=CCCC=CCCC=CCC1,outcome,[1],inactive
same,outcome,[2],inactive
same,outcome,[3],inactive
same,outcome,[4],inactive
same,outcome,[5],inactive
same,outcome,[6],inactive
same,outcome,[7],inactive
same,outcome,[8],inactive
Cn1c(=O)cc(Oc2ccc(F)cc2F)c2cnc(NCC(C)(C)O)nc21,outcome,[1],inactive
same,outcome,[2],inactive
same,outcome,[3],inactive
same,outcome,[4],inactive
same,outcome,[5],inactive
same,outcome,[6],inactive
same,outcome,[7],inactive
same,outcome,[8],inactive
O=C1OC(=O)C2C3C=CC(C3)C12 (centres undefined),outcome,[1],inactive
same,outcome,[2],inactive
same,outcome,[3],inactive
same,outcome,[4],inactive
same,outcome,[5],inactive
same,outcome,[7],inactive
same,outcome,[9],inactive
Oc1ccc2c(c1)-c1ccccc1C2,outcome,[1],inactive
same,outcome,[2],inactive
same,outcome,[3],inactive
same,outcome,[4],inactive
same,outcome,[5],inactive
same,outcome,[7],inactive
same,outcome,[9],inactive
CC(C)(O)c1coc(S(=O)(=O)NC(=O)Nc2c3c(cc4c2CCC4)CCC3)c1,outcome,[1],inactive
same,outcome,[2],inactive
same,outcome,[3],inactive
same,outcome,[4],inactive
same,outcome,[5],inactive
same,outcome,[6],inactive
same,outcome,[7],inactive
same,outcome,[9],inactive
same,outcome,[8],inactive
O=P(OC(CCl)CCl)(OC(CCl)CCl)OC(CCl)CCl,outcome,[1],inactive
same,outcome,[2],inactive
same,outcome,[3],inactive
same,outcome,[4],inactive
same,outcome,[5],inactive
same,outcome,[7],inactive
same,outcome,[9],inactive
same,outcome,[8],inactive
CC(C)CCCCCCCOC(=O)CCCCC(=O)OCCCCCCCC(C)C,outcome,[1],inactive
same,outcome,[2],inactive
same,outcome,[3],inactive
same,outcome,[4],inactive
same,outcome,[5],inactive
same,outcome,[7],inactive
same,outcome,[9],inactive
CCOCCO,outcome,[1],inactive
same,outcome,[2],inactive
same,outcome,[3],inactive
same,outcome,[4],inactive
same,outcome,[5],inactive
same,outcome,[6],inactive
same,outcome,[7],inactive
same,outcome,[8],inactive
COC(=O)c1ccccc1O,outcome,[1],inactive
same,outcome,[2],inactive
same,outcome,[3],inactive
same,outcome,[4],inactive
same,outcome,[5],inactive
same,outcome,[6],inactive
same,outcome,[7],inactive
same,outcome,[8],inactive
CC(C)c1cccc(C(C)C)c1N1C(=O)c2ccc(O)cc2C1=O,AC50,[1],22 µM (active)
same,outcome,[2],inactive
same,AC50,[3],26 µM (active)
same,AC50,[4],29.1 µM (active)
same,AC50,[5],30.9 µM (active)
same,AC50,[7],29.4 µM (active)
same,outcome,[9],inactive
COc1cccc(-c2ccc(/C=C\CN3CCCCCC3)cc2Cl)c1,AC50,[1],25.3 µM (active)
same,AC50,[2],28.4 µM (active)
same,AC50,[3],29.7 µM (active)
same,AC50,[4],30.6 µM (active)
same,AC50,[5],29 µM (active)
same,AC50,[7],33.3 µM (active)
same,AC50,[8],28 µM (active)
CCCCCCCCO,outcome,[1],inactive
same,outcome,[2],inactive
same,outcome,[3],inactive
same,outcome,[4],inactive
same,outcome,[5],inactive
same,outcome,[7],inactive
same,outcome,[8],inactive
O=C(O)c1cccc(N(Cc2cccnc2)c2ccc(OC(F)F)c(OC(F)F)c2)c1,AC50,[1],1.26 µM (active)
same,outcome,[2],inactive
same,outcome,[3],inactive
same,outcome,[4],inactive
same,outcome,[5],inactive
same,outcome,[6],inactive
same,outcome,[7],inactive
same,outcome,[9],inactive
same,outcome,[8],inactive
Cc1c(-c2cccnc2)c2ccccc2n1CCCCC(=O)O,outcome,[1],inactive
same,outcome,[2],inactive
same,outcome,[3],inactive
same,outcome,[4],inactive
same,outcome,[5],inactive
same,outcome,[7],inactive
O=C(O)CCN(C1(C(=O)NO)CCCC1)S(=O)(=O)c1ccc(Oc2ccc(F)cc2)cc1,outcome,[1],inactive
same,outcome,[2],inactive
same,outcome,[3],inactive
same,outcome,[4],inactive
same,outcome,[5],inactive
same,outcome,[7],inactive
same,outcome,[8],inactive
O=c1[nH]c2ccc(S(=O)CCN3CCC(Cc4ccc(F)cc4)CC3)cc2o1 (centres undefined),outcome,[1],inactive
same,outcome,[2],inactive
same,outcome,[3],inactive
same,outcome,[4],inactive
same,outcome,[5],inactive
same,outcome,[6],inactive
same,outcome,[7],inactive
same,outcome,[8],inactive
